# According to PubChem BioAssay (EPA / NIEHS):
# Records with an inconclusive call do not appear. The source made the active and inactive calls. The calls were made as follows: active = hit-call score of the fitted dose curve at least 0.9, where 1 is the maximum; inconclusive = response in the unintended direction; inactive = score below 0.9.
# Experiments:
# [1] = molecular target: Type-1 angiotensin II receptor (Homo sapiens) (UniProt P30556); assay: NVS_GPCR_hAT1: NovaScreen (NVS) G Protein-Coupled Receptor Assay for human Angiotensin II receptor type 1 (AT1) (AID 2283263)
# Protocol: (§1) NVS_GPCR_hAT1 is a biochemical, single-readout assay that uses extracted gene-proteins from KAN-TS in a tissue-based cell-free assay. Measurements were taken 3 hours after chemical dosing in a 48-well plate.NVS_GPCR_hAT1 is one of one assay component(s) measured or calculated from the NVS_GPCR_hAT1 assay. It is designed to make measurements of radioligand binding, a form of binding reporter, as detected with scintillation counting signals by Filter-based radiodetection technology.Data from the assay component NVS_GPCR_hAT1 was analyzed into 1 assay endpoint. This assay endpoint, NVS_GPCR_hAT1, was analyzed in the positive analysis fitting direction relative to DMSO as the negative control and baseline of activity. […] Furthermore, this assay endpoint can be referred to as a primary readout, because the performed assay has only produced 1 assay endpoint. […]
# (§2) Binding assays used specific radioligands (tritiated, iodinated) with non-radioactive competitive displacement ligands in agonist or antagonist protocols (as indicated) and various reference compounds and inhibitors to titrate specific binding to receptors and transporters. Most enzyme assays (CYPs, kinases, phosphatases, proteases, HDACs) used recombinant protein and specific substrates (fluorescence mostly, some colorimetric and radioactive) and inhibitors, followed by a biochemical separation of substrate and product. […]
# [2] = molecular target: human Endothelin Receptor Type B (ETB), EDNRB (gene 1910) (UniProt P24530); assay: NVS_GPCR_hETB: NovaScreen (NVS) G Protein-Coupled Receptor Assay for human Endothelin Receptor Type B (ETB) (AID 2283267)
# Procedure, shortened: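 Human astrocytoma cell membranes; radioligand competitive binding read by filter scintillation counting 4 hours after dosing. Single-concentration duplicate screen at 25 uM, then singleton concentration-response up to 50 uM; loss of signal versus DMSO.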
# [3] = molecular target: Muscarinic acetylcholine receptor M1 (Homo sapiens) (UniProt P11229); assay: NVS_GPCR_hM1: NovaScreen (NVS) G Protein-Coupled Receptor Assay for human Muscarinic, M1 Receptor (AID 2283270)
# Procedure, shortened: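 Cell-free radioligand displacement using membrane protein extracted from CHO cells, read by filter-based scintillation counting 1 h after dosing. Loss of bound signal fitted versus DMSO; primary screen single concentration 25 uM in duplicate, actives followed by concentration series.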
# [4] = molecular target: human Endothelin Receptor Type A (ETA), EDNRA (gene 1909) (UniProt P25101); assay: NVS_GPCR_hETA: NovaScreen (NVS) G Protein-Coupled Receptor Assay for human Endothelin Receptor Type A (ETA) (AID 2283265)
# Procedure, shortened: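 Cell-free radioligand displacement using SH-SY5Y-derived protein, 3 h incubation, filter-based scintillation counting. Primary screen in duplicate at 25 uM; actives then run in concentration-response up to 50 uM; loss of binding fitted versus DMSO.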
# [5] = molecular target: human Histamine 1 Receptor (H1), HRH1 (gene 3269) (UniProt P35367); assay: NVS_GPCR_hH1: NovaScreen (NVS) G Protein-Coupled Receptor Assay for human Histamine 1 Receptor (H1) (AID 2283268)
# Procedure, shortened: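 Cell-free radioligand displacement at human H1 receptor, 1 h, filter scintillation counting; primary screen 25 uM in duplicate, hits in concentration series; loss of binding fitted vs DMSO.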
# [6] = molecular target: Muscarinic acetylcholine receptor M3 (Homo sapiens) (UniProt P20309); assay: NVS_GPCR_hM3: NovaScreen (NVS) G Protein-Coupled Receptor Assay for human Muscarinic, M3 Receptor (AID 2283272)
# Protocol: as §1, with “NVS_GPCR_hM3” for “NVS_GPCR_hAT1”, “CHO” for “KAN-TS”, “a” for “a tissue-based”, “1 hour” for “3 hours”, “96-well plate.NVS_GPCR_hM3” for “48-well plate.NVS_GPCR_hAT1”, “NVS_GPCR_hM3,” for “NVS_GPCR_hAT1,”
# as §2
# [7] = molecular target: human Leukotriene B4 Receptor 1 (LTB4-BLT1), LTB4R (gene 1241) (UniProt Q15722); assay: NVS_GPCR_hLTB4_BLT1: NovaScreen (NVS) G Protein-Coupled Receptor Assay for human Leukotriene B4 Receptor 1 (LTB4-BLT1) (AID 2283271)
# Procedure, shortened: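 Radioligand displacement binding on receptor extracted from human neutrophils, cell-free, 1 h after dosing; filter-based scintillation counting. Primary screen in duplicate at 25 uM, actives retested in concentration-response up to 50 uM; loss of signal versus DMSO.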
# Sequence of human Leukotriene B4 Receptor 1 (LTB4-BLT1), LTB4R (gene 1241) (Q15722 whole entry, looked up): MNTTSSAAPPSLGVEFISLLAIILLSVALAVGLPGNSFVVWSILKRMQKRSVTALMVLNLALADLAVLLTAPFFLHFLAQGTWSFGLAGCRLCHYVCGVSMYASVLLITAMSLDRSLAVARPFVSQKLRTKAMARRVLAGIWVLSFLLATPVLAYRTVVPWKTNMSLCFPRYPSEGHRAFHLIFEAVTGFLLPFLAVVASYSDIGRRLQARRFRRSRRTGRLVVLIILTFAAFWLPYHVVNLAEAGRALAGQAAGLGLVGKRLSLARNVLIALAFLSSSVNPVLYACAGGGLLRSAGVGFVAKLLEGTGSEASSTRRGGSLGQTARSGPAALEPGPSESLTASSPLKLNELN
# Sequence of Muscarinic acetylcholine receptor M1 (Homo sapiens) (P11229 whole entry, looked up): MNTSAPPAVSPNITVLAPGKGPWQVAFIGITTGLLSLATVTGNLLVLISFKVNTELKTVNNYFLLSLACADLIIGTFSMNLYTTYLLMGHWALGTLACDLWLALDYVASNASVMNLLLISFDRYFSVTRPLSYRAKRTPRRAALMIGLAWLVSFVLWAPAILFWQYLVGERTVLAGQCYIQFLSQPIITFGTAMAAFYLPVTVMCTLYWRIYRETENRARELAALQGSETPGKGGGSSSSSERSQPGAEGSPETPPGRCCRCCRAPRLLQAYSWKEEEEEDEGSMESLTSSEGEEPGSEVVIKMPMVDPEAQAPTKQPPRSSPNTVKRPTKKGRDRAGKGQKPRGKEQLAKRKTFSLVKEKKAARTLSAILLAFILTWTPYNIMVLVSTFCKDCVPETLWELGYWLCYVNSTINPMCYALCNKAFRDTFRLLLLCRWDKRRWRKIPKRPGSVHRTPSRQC
# Sequence of human Endothelin Receptor Type B (ETB), EDNRB (gene 1910) (P24530 whole entry, looked up): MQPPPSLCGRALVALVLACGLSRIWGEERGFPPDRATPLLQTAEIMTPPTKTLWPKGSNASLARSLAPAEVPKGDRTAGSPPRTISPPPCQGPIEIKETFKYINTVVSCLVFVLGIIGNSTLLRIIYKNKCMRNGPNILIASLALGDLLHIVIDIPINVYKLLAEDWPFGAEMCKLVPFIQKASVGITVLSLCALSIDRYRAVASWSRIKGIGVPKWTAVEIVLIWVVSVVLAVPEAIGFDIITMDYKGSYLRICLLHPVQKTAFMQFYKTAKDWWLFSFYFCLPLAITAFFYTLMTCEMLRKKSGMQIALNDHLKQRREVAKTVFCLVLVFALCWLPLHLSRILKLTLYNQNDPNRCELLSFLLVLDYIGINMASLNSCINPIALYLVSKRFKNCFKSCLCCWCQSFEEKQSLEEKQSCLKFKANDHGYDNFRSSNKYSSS
# Sequence of human Histamine 1 Receptor (H1), HRH1 (gene 3269) (P35367 whole entry, looked up): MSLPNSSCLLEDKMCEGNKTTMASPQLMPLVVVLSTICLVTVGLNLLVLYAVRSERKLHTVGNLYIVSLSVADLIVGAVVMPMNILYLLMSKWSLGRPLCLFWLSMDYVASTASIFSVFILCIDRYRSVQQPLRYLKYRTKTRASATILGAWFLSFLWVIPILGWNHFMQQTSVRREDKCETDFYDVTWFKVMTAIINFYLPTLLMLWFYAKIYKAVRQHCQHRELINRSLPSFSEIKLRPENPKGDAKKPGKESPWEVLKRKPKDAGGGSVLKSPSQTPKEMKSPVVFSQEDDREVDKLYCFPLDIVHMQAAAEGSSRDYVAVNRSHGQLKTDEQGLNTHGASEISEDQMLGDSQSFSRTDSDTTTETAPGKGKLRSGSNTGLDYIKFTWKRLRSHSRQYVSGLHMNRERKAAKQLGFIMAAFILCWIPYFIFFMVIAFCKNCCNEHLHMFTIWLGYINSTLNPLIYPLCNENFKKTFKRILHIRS
# Sequence of Type-1 angiotensin II receptor (Homo sapiens) (P30556 whole entry, looked up): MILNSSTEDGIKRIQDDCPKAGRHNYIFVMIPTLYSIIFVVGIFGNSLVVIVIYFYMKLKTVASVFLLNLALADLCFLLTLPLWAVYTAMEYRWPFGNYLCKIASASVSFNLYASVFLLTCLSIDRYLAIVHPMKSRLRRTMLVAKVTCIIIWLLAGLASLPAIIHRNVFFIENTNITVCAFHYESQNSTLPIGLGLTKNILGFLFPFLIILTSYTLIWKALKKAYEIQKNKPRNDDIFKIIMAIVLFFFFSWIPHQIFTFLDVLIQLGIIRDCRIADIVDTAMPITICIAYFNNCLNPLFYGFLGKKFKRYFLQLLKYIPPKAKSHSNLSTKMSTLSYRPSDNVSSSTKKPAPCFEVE
# Sequence of Muscarinic acetylcholine receptor M3 (Homo sapiens) (P20309 whole entry, looked up): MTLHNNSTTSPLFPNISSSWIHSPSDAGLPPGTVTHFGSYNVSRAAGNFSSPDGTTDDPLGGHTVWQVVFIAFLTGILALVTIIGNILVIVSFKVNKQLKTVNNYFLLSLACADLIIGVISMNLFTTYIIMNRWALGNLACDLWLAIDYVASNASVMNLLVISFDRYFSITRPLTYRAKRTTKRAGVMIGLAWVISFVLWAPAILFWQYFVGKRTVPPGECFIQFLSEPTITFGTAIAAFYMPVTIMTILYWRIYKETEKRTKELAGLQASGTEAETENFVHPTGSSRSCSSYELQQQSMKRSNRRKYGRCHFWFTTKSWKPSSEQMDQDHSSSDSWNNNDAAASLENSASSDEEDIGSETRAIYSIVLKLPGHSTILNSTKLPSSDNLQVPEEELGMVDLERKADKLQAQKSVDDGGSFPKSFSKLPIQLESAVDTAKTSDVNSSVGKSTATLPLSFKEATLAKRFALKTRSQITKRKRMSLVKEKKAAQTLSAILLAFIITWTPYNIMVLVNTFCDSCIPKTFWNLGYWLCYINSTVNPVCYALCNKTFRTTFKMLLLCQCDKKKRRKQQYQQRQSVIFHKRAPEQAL
# Sequence of human Endothelin Receptor Type A (ETA), EDNRA (gene 1909) (P25101 whole entry, looked up): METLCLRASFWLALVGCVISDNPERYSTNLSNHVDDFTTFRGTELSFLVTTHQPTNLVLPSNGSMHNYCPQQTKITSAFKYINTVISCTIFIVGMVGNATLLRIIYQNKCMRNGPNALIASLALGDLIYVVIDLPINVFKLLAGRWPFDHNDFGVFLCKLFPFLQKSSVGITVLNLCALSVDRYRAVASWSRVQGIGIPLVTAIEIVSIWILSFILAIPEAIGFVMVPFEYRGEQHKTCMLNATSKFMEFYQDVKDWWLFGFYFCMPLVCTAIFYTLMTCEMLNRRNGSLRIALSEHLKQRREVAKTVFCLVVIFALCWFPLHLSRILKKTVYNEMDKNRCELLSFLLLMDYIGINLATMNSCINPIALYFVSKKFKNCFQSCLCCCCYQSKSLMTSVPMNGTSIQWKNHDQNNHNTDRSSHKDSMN
structure (smiles),measurement,setting,value
Oc1ccc(C(c2ccc(O)cc2)(C(F)(F)F)C(F)(F)F)cc1,outcome,[1],inactive
same,outcome,[2],inactive
same,AC50,[3],37 µM (active)
CCCCCCCCCC[N+](C)(C)CCCCCCCCCC,AC50,[4],6.49 µM (active)
same,AC50,[2],16.4 µM (active)
same,AC50,[5],6.19 µM (active)
same,AC50,[3],7.03 µM (active)
same,AC50,[6],3.37 µM (active)
Cc1cc(-c2ccc(N)c(C)c2)ccc1N,outcome,[5],inactive
CC(C)(c1ccccc1)c1ccc(O)cc1,outcome,[7],inactive
Cc1cccc(C)c1N,outcome,[7],inactive
